Here are results for 92 compounds from PubChem BioAssay AID2073 (Sanford-Burnham Center for Chemical Genomics, 2009).

About 570 (0.2%) of roughly 290,000 compounds were called active. Not shown: some 1% with an inconclusive outcome. The sample holds actives, similar compounds and a random draw of the others, so the mix is not that of the screen. Cut-off read from the data, not from the text of the source: active = inhibition mostly above about 51% (no sharp cut-off); inconclusive = no clear call, values can overlap the other calls; inactive = mostly below about 53%.

This assay concerns the target Voltage-dependent N-type calcium channel subunit alpha-1B (Homo sapiens) (UniProt Q00975). As to the kind of experiment: disruptors of CaV2.2 binding to Mint1 – biochemical, HTRF (AID 2073). The conditions noted are these: HTRF protein-protein interaction, Mint1-CaV2.2, at 20 µM, stronger effect = higher value. For orientation: Time-resolved FRET reads energy transfer from a long-lived donor to a nearby acceptor.

The mark [1] stands for this setting: measured here: average of repeat tests.

Chain of Voltage-dependent N-type calcium channel subunit alpha-1B (Homo sapiens) (Q00975 whole entry, looked up): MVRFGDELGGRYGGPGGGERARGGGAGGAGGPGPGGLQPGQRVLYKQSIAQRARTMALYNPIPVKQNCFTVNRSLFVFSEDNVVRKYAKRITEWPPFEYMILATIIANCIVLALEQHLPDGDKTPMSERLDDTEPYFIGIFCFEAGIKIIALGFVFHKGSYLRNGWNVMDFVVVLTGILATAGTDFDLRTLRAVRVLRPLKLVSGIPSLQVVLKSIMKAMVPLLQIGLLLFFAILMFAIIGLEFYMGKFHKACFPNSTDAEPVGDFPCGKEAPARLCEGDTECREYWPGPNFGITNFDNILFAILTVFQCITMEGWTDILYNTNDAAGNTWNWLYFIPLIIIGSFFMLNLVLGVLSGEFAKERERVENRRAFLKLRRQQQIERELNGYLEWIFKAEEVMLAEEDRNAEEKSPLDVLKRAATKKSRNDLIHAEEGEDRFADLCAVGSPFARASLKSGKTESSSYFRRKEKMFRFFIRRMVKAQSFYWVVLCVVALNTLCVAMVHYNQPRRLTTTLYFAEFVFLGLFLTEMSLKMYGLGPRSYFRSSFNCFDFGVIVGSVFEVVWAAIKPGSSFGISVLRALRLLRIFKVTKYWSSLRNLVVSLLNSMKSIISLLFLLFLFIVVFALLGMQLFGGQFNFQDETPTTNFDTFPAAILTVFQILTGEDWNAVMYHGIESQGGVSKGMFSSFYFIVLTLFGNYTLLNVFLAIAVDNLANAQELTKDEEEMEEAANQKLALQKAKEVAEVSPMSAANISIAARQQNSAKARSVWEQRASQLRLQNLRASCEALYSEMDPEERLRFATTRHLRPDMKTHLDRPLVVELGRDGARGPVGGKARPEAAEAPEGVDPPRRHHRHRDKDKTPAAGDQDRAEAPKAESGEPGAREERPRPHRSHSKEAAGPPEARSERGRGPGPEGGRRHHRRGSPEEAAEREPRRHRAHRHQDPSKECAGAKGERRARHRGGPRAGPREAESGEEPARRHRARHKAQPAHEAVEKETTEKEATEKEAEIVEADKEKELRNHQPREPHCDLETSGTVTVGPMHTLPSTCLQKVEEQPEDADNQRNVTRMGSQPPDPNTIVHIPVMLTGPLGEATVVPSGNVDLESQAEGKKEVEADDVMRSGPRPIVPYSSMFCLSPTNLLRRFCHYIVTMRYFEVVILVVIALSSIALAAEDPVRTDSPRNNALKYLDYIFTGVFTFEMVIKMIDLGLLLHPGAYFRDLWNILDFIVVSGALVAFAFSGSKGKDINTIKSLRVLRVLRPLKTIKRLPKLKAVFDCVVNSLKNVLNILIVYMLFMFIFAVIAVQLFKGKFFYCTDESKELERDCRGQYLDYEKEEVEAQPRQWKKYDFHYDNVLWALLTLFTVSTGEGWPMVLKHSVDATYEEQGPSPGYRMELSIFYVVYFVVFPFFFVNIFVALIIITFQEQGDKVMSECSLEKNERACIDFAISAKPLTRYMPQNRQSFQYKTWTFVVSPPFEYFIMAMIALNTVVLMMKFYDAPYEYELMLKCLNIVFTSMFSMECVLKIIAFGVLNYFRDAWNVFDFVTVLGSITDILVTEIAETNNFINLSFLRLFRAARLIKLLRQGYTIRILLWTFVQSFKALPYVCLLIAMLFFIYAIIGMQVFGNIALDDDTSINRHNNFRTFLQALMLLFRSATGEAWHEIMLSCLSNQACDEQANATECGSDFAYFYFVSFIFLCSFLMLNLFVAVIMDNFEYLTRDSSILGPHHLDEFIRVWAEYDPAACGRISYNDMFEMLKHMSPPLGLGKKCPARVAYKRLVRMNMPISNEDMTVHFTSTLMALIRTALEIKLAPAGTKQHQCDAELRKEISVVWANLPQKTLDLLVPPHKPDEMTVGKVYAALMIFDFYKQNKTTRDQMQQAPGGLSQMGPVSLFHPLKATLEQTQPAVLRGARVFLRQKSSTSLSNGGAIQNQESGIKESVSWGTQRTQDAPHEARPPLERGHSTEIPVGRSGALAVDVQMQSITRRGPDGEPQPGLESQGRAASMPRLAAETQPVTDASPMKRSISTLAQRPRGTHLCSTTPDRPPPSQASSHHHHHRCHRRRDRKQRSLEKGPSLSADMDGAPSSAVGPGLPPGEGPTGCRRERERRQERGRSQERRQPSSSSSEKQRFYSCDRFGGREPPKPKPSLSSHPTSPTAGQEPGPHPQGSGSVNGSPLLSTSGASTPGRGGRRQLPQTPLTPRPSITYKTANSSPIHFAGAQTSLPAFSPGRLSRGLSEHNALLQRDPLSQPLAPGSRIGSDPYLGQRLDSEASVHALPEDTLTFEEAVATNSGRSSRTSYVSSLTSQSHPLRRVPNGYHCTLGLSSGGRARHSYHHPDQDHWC

In the case of `CCCC(=O)c1cc2cc(Cl)ccc2oc1=O`, the inhibition (in general, the change of the read-out against control, counted positive when it falls) is -2.8% (inactive).

As for `Cc1ccc([N+](=O)[O-])cc1N`, the inhibition is 0% (inactive).

For `O=C(CCN1C(=O)S/C(=C\c2ccccc2)C1=O)Nc1ccc(S(=O)(=O)Nc2nccs2)cc1`, the inhibition was -6.5% (inactive).

Turning to `Cc1ccc(-c2nc(C=Nc3ccccc3)c(O)o2)cc1`, the inhibition is -6.2% (inactive).

As to `COc1ccccc1CNC(=O)/C=C/c1ccc(Br)o1`, the inhibition is 79.5% (active).

For `Cc1ccc(N2C(=O)C3C4CC(=O)C(c5ccccc54)C3C2=O)cc1C` (stereo not drawn), the inhibition is -1.5% (inactive).

For `O=c1[nH]cnc(O)c1N=Nc1ccccc1`, the inhibition is -0.9% (inactive).

As to `O=C(COC(=O)c1ccc(NS(=O)(=O)c2cccs2)cc1)NCc1ccco1`, the inhibition is 59.4% (active).

Take `O=C(OCc1cc(=O)n2c(n1)sc1ccccc12)c1cccc(O)c1`: the inhibition was 19.1% (inactive).

For `COCc1c(C(=O)OCC(=O)NCCN2C(=O)CSC2=O)oc2ccccc12`, the inhibition is 1.8% (inactive).

For `COc1cccc(C(C(=O)NC(C)(C)C)N(C(=O)CCC(=O)Nc2cc(C)on2)C(C)(C)C)c1OC` (stereo not drawn), the inhibition is -7.6% (inactive).

For `COc1ccc(N=C2NC(=O)/C(=C/c3ccco3)S2)cc1`, the inhibition is -14.1% (inactive).

Consider `CCCc1ccc(-c2cc(C(=O)N/N=C/c3ccc([N+](=O)[O-])o3)c3ccccc3n2)cc1`, for which the inhibition is 27.9% (inactive).

With `CCCNC(=O)CSc1nccn1Cc1ccco1`, the inhibition is -17.8% (inactive).

Take `Oc1c(C=Nc2ccccc2)sc(=S)n1Cc1ccccc1`: the inhibition was -4.9% (inactive).

With `CCOc1ccc(/C=C/C2=Cc3c(sc(NC(=O)CSc4n[nH]c(N)n4)c3C#N)C(C)(C)C2)cc1`, the inhibition was 12.8% (inactive).

`Cn1c(=S)[nH]c(=O)c2ncc(=O)[nH]c21`: the inhibition is -1.9% (inactive).

For `O=c1c2c([N+](=O)[O-])cc([N+](=O)[O-])cc2sn1Cc1ccccc1`, the inhibition is 43.2% (inactive).

As to `Cc1cc(C)cc(C(N)=Nc2cccc(C#N)c2)c1`, the inhibition was 4.9% (inactive).

As for `O=C(O)C(O)c1ccco1` (stereo not drawn), the inhibition was 65.3% (active).

Turning to `Cc1ccc2[nH]c(=O)c(CNC(C)C)cc2c1`, the inhibition is 15.1% (inactive).

As to `O=C(O)c1cc(-c2ccco2)nc2ccccc12`, the inhibition is -11.5% (inactive).

`CCn1c(SCC(=O)Nc2cc(C)on2)nnc1-c1ccc(S(=O)(=O)N2CCCC2)cc1`: the inhibition is 0.3% (inactive).

Turning to `Cc1ccc(NC(=O)c2c3c(nc4ccccc24)CCC3)cc1S(=O)(=O)N(C)C`, the inhibition was 53.6% (inactive). Besides, the inhibition under setting [1] is 31.4%.

As to `O=C(NC(=S)Nc1cccc(S(=O)(=O)NC2=NCCC2)c1)c1cc(-c2ccco2)nc2ccccc12`, the inhibition was 61% (inactive). Besides, the inhibition under setting [1] is 23.6%.

Regarding `CCC1Oc2ccc(C)cc2N(CC(=O)N(Cc2cccnc2)Cc2cccc(F)c2)C1=O` (stereo not drawn), the inhibition is -3.3% (inactive).

Consider `O=C(Nc1ccc(S(=O)(=O)N2CCOCC2)cc1)c1ccc(S(=O)(=O)N2CCOCC2)cc1`, for which the inhibition was 7.3% (inactive).

Consider `CCCN1Cc2cccc(C(=O)NC(CC(=O)OCC)c3ccc(OC(C)C)cc3)c2C1=O` (stereo not drawn), for which the inhibition is -3.9% (inactive).

As to `COc1ccc(C2Nc3cccc4cccc(c34)N2)cc1Br`, the inhibition is 25.7% (inactive).

For the compound `CC1(C)Cc2nc3sc(C(=O)O)c(N)c3cc2CS1`, the inhibition was 54.6% (active).

For `CCn1c(SCC(=O)NNC(=O)c2ccc(C)cc2)nnc1C1CC1`, the inhibition is 7.6% (inactive).

Turning to `Cc1ccc(NC2SC(=O)N(CC(=O)O)C2=O)cc1` (stereo not drawn), the inhibition was -7.4% (inactive).

Regarding `Oc1c(Br)cc(/C=N/n2c(-c3ccccc3)n[nH]c2=S)c(O)c1Br`, the inhibition was -12.3% (inactive).

Regarding `O=c1cc(O)c2sc(Nc3ccc(F)c(Cl)c3)nc2[nH]1`, the inhibition was 86.3% (active).

Turning to `Oc1ccc(Br)cc1C=Nc1ccc2c3c(cccc13)CC2`, the inhibition was 53.5% (active).

Regarding `CCNC(=O)COC(=O)c1ccc(-n2nc(C)cc2C)cc1`, the inhibition was 5.8% (inactive).

On to `CCN(C(=O)COC(=O)c1c(C)nn(-c2ccccc2)c1C)C1CCS(=O)(=O)C1` (stereo not drawn), for which the inhibition is 6.4% (inactive).

`O=C(NC1=C(Nc2ccc(Cl)cc2)C(=O)c2ccccc2C1=O)c1ccccc1`: the inhibition was -10.9% (inactive).

Turning to `Nc1c(C(=O)N/N=C/c2ccccc2Cl)oc2nc(-c3ccccc3)cc(-c3ccco3)c12`, the inhibition is 45.6% (inactive).

For the compound `O=C(O)c1cccc(-c2ccc(/C=c3/sc4nc5ccccc5n4c3=O)o2)c1`, the inhibition was 26.7% (inactive).

Turning to `CCS(=O)(=O)N1CCCC(C(=O)N2CCc3ccccc3C2)C1` (stereo not drawn), the inhibition was 0% (inactive).

Consider `COc1cccc(-c2nnc(Nc3nc4c(F)cccc4s3)o2)c1`, for which the inhibition was 43.9% (inactive).

Take `CCOc1ccc2nc(Nc3nc4ccc(NC(C)=O)cc4s3)sc2c1`: the inhibition is 55% (active).

`O=C(Nc1ccc2c(c1)nc1n2CCN(C2CCCCC2)C1)c1ccco1`: the inhibition was 57.2% (active).

With `CC1CN(S(=O)(=O)c2ccccc2)C(C)CN1S(=O)(=O)c1ccccc1` (stereo not drawn), the inhibition was 2.3% (inactive).

Take `CCC(C)NC(=S)N(CCc1ccccc1)Cc1cc2cc(OC)c(OC)cc2[nH]c1=O` (stereo not drawn): the inhibition is 7.1% (inactive).

For the compound `O=c1oc2c(CN3CCCCCC3)c(O)ccc2cc1-c1nc2ccccc2[nH]1`, the inhibition is 65.1% (active).

As to `COc1ccc(/C=C/C(=O)N/C(=C\c2ccco2)C(=O)NCCc2nc3ccccc3[nH]2)cc1`, the inhibition was 4.5% (inactive).

For the compound `Cc1cc(C)c2nc(-c3ccccn3)cc(C(=O)Nc3ccc(S(=O)(=O)Nc4onc(C)c4C)cc3)c2c1`, the inhibition was 51% (active). Also, the inhibition under setting [1] turned out to be 52.5%.

Turning to `CC(=O)Nc1ccc(NC(=O)c2cc(-c3cc(C)c(C)cc3O)n[nH]2)cc1`, the inhibition was -5.1% (inactive).

Turning to `CCOc1ccc(NC(=S)Nc2cccc3cnccc23)cc1`, the inhibition was 27% (inactive).

As to `COCCn1c(C)cc(C(=O)COc2cccnc2[N+](=O)[O-])c1C`, the inhibition is -4% (inactive).

Regarding `CC(=O)Nc1ccc(C(=O)/C=C/c2ccco2)cc1`, the inhibition was 30.9% (inactive).

Regarding `COc1ccc(N=c2ssnc2Cl)cc1`, the inhibition was 27.4% (inactive).

On to `CN1CCN(C(=O)CN(c2cc(C(F)(F)F)ccc2Cl)S(C)(=O)=O)CC1`, for which the inhibition is -10.8% (inactive).

For the compound `CCOC(=O)c1cn2nc(Oc3cccc(F)c3)ccc2n1`, the inhibition was 4.6% (inactive).

`CCOc1ccc(/C=N/NC(=O)CSc2n[nH]c(=O)[nH]c2=O)cc1OC`: the inhibition is -0.5% (inactive).

With `Cc1ccc(NC(=S)c2ccccc2)cc1`, the inhibition is -6.4% (inactive).

With `CN(C)c1nc(=NCc2ccco2)ss1`, the inhibition was 67.8% (active).

In the case of `COc1ccc(Br)cc1/C=c1\sc2nc(-c3ccco3)nn2c1=O`, the inhibition was 66.4% (active).

In the case of `OC1CNCc2cc3c(cc21)OCCO3` (stereo not drawn), the inhibition is -5.4% (inactive).

Regarding `COc1ccc(-c2noc(N3CCC(C(=O)Nc4ccccc4Cl)CC3)n2)cc1`, the inhibition is 1.9% (inactive).

For `COCCCNC(=O)c1cccn2c(=O)c3cc4ccccc4cc3nc12`, the inhibition is -3.3% (inactive).

On to `Nc1nc(-c2ccc([N+](=O)[O-])cc2)cs1`, for which the inhibition is 35.7% (inactive).

Regarding `CCOc1ccccc1-n1c(SCC(N)=O)nnc1-c1ccccc1`, the inhibition is -2.1% (inactive).

With `CCCCCCCNC(=O)CC(NS(=O)(=O)c1ccc(NC(C)=O)cc1)C(C)C` (stereo not drawn), the inhibition was 1.5% (inactive).

For the compound `O=C(c1ccccc1)c1ccc2nc(-c3ccco3)c(-c3ccco3)nc2c1`, the inhibition was 76.5% (active).

Turning to `Cc1ccc(N=C2NC(=O)/C(=C\c3ccco3)S2)cc1`, the inhibition is 58.4% (inactive). Besides, the inhibition under setting [1] was 6.9%.

`CN1CCN(c2ccccc2NC(=O)c2cccc(OCc3ccccc3)c2)CC1`: the inhibition was 19% (inactive).

Turning to `O=C(Nc1ccc2nc(-c3ccco3)c(-c3ccco3)nc2c1)N1CCCCCC1`, the inhibition is 71.2% (active).

Turning to `Cn1c(N)c(C(=O)COC(=O)c2cc(-c3ccco3)nc3ccccc23)c(=O)n(Cc2ccccc2)c1=O`, the inhibition was 58.1% (active).

With `Cc1cc(C2=NNC(=NC3CC3)SC2)c(C)n1Cc1ccco1`, the inhibition is 26.3% (inactive).

In the case of `Cc1ccc(C(=O)Nc2ncc([N+](=O)[O-])s2)cc1`, the inhibition was 11.7% (inactive).

As for `Clc1ccc(N=c2ssnc2Cl)cc1`, the inhibition is -17.4% (inactive).

Turning to `CCOC(=O)c1sc(NC(=O)CN2C(=O)NC3(CC(C)CC(C)(C)C3)C2=O)c(C(=O)OCC)c1C` (stereo not drawn), the inhibition is 13.6% (inactive).

On to `CC(NC(=O)C1CCCN(C(=O)N(C)C)C1)c1ccccc1` (stereo not drawn), for which the inhibition is 0.8% (inactive).

As for `Cc1ccc(OCC(=O)N/N=C/C=C/c2ccco2)cc1`, the inhibition is 53.6% (inactive). Moreover, the inhibition under setting [1] came out at 27.1%.

For `CC(C)(C)NC(=O)CSC(=Nc1cccc(F)c1)NC#N`, the inhibition is -25.9% (inactive).

As for `O=C(NCc1ccco1)c1cccn2c(=O)c3cc4ccccc4cc3nc12`, the inhibition is 54.4% (active).

In the case of `CN(C)C=Nc1c(Br)cc(Br)c2nonc12`, the inhibition is 19.7% (inactive).

As for `O=C(NCCc1c[nH]c2ccccc12)C(F)(F)C(F)F`, the inhibition was -6.3% (inactive).

For `CCOc1ccc(NC(=O)NC(=O)N(C)S(=O)(=O)c2ccc(C)cc2)cc1`, the inhibition was 8.1% (inactive).

As to `O=C(Nc1ccc2c(c1)OCCO2)c1cccc(Br)c1`, the inhibition is -4.4% (inactive).

Consider `CCn1cc(C(=O)O)c(=O)c2cc(F)c(N3CCN(C(=S)NC(=O)c4ccccc4)CC3)cc21`, for which the inhibition was -5.6% (inactive).

Regarding `FC(F)(F)Oc1ccc(NC(=S)NCCCN2CCOCC2)cc1`, the inhibition was -16.9% (inactive).

Take `CC1=Nc2nc(N3CCCCC3)c(C#N)c3c4c(nc(c23)N1)N(c1ccc(C(C)C)cc1)C(=O)C4`: the inhibition was 54.8% (active).

Turning to `CCN(CC)c1nc2c3c(nc4c(c3c1C#N)CC(=O)N4c1ccc(Cl)cc1)NC(C)=N2`, the inhibition is 15.5% (inactive).

Consider `Cc1ccc(S(=O)(=O)N2CCN(S(=O)(=O)c3ccccc3)C2)cc1`, for which the inhibition is -0.6% (inactive).

As for `COc1ccc(-c2nn(-c3ccccc3)cc2C(=O)N/N=C/c2ccc([N+](=O)[O-])o2)cc1`, the inhibition was 50.6% (inactive). Further, the inhibition under setting [1] worked out at 11.4%.

Take `CCCCN(C)C(=O)c1c[nH]c2ccc(S(=O)(=O)N3CCOCC3)cc2c1=O`: the inhibition is 24.6% (inactive).

Take `CCOc1ccccc1-c1c2cc(O)c(=O)cc-2oc2cc(O)c(O)cc12`: the inhibition was 24.8% (inactive).

For the compound `CCOC(=O)c1c(N2C(=O)C3CC(C)=C(C)CC3C2=O)sc(C)c1C` (stereo not drawn), the inhibition is -2.7% (inactive).
